PubChem BioAssay AID624483 (NMMLSC, 2012)
The campaign covered roughly 360,000 compounds. About 11,000 (3.1%) were called active. Another 2% or so got no clear call; they are omitted. Cut-off read from the data, not from the text of the source: active = fluorescence intensity above about 16000; inconclusive = no clear call, values can overlap the other calls; inactive = below that. The entries come from a sample that favours actives as a whole.

assay: counter-screen for toxin protease inhibitors: compound fluorescence, primary screen, artefact control for toxin protease inhibitor project, biochemical, multiplex microsphere, HTS (AID 624483); settings: compound autofluorescence counterscreen, microsphere flow cytometry; stronger effect = higher value

Structure (SMILES) | fluorescence intensity
COc1ccc(S(=O)(=O)NC(C)C(=O)N2CCCCCC2)cc1 (stereo unspecified) | 3500 (inactive)
CCOC(=O)c1c(-c2ccccc2)oc2ccc(OCC(=O)NN)cc12 | 3330 (inactive)
COc1cccc(C(=O)NC(=O)Nc2nc(C)cc(C(F)(F)F)n2)c1 | 4900 (inactive)
CCOC(=O)C(C)Sc1nc2ccccc2c(=O)n1CC1CCCCC1 (stereo unspecified) | 19900 (active)
CCOc1nc(-c2ccc(OC)cc2)ccc1-c1noc(-c2cc(OC)c(OC)c(OC)c2)n1 | 20200 (active)
O=C(CSc1nccc(=O)[nH]1)Nc1ccc(N2CCOCC2)c(Cl)c1 | 3800 (inactive)
Cc1c(C=O)c2ccccc2n1CC(=O)O | 4440 (inactive)
O=C(C1CCCO1)N1CCC(c2nc3ccccc3[nH]2)CC1 (stereo unspecified) | 9970 (inactive)
COc1ccccc1CN1CCCC(N2CCN(c3ccc(F)cc3)CC2)C1 (stereo unspecified) | 4030 (inactive)
COc1cccc(-c2cc(NC(C)=O)c3ncc(-c4cccc(C(C)=O)c4)n3c2)c1 | 3560 (inactive)
COc1ccc(C(=O)N/N=C2\CCS(=O)(=O)c3ccc(F)cc32)cc1OC | 4530 (inactive)
Cc1nc(N)[nH]c(=O)c1Oc1cccc(C(F)(F)F)c1 | 6010 (inactive)
CCN(CC)CCNC(=O)c1ccc(NC(=O)c2cc(-c3ccncc3)nc3ccccc23)cc1 | 5900 (inactive)
Cn1c(SCc2ccc(F)cc2)nnc1-c1ccncc1 | 4260 (inactive)
CC(C)[C@@H](C(=O)OCC(=O)c1ccc2c(c1)NC(=O)CO2)N1C(=O)c2ccccc2C1=O | 3880 (inactive)
Cc1ccc(C(=O)NC2CCN(C(=O)N3CCOCC3)CC2)cc1 | 9950 (inactive)
CC(Oc1ccc(Cl)cc1)C(=O)Nc1ncccn1 (stereo unspecified) | 6780 (inactive)
O=C(CN1CCN(C/C=C/c2ccccc2)CC1)Nc1ccc(F)cc1F | 4560 (inactive)
O=C(CNC(=O)c1ccccc1)NCC(=O)OCc1ccc(Cl)cc1 | 22400 (active)
COc1ccc(CCNC2=CC(=O)CC(C)(C)C2)cc1 | 3550 (inactive)
COc1ccc(NC(=O)NCCN2CCN(c3ccc(C)cc3)CC2)c(Cl)c1 | 3770 (inactive)
COc1c(O)ccc2c1CN1CCc3cc4c(cc3C1C2)OCO4 (stereo unspecified) | 4960 (inactive)
Cc1cccc(C(=O)OCC(=O)Nc2sccc2C(N)=O)c1C | 3570 (inactive)

Structure (SMILES) | fluorescence intensity
O=C(CC(=O)c1cccnc1)c1ccccc1 | 3800 (inactive)
O=C(CN1C(=O)NC(Cc2ccccc2)(Cc2ccccc2)C1=O)NCC1CCCCC1 | 20200 (active)
COc1ccc2oc(N)nc2c1 | 2890 (inactive)
CN(C)C(=O)CSc1n[nH]c(-c2ccco2)n1 | 2630 (inactive)
Cc1ccc(S(=O)(=O)N(C)C2(C)CCS(=O)(=O)C2)cc1 (stereo unspecified) | 21400 (active)
O=C(NC1CCCCCC1)c1cccnc1Sc1ccc(Cl)cc1 | 2130 (inactive)
O=C(N/N=C/c1sc(N2CCCCC2)nc1-c1cccs1)c1cccnc1 | 16400 (active)
Cc1ccc(C(C)C)c(OCc2nnc(SCC(=O)Nc3nccs3)n2C)c1 | 17800 (active)
Cc1ccc(NC(=O)CSc2nc(CSc3ccc(C)cc3)cc(=O)[nH]2)cc1 | 4220 (inactive)
O=C(CN1C(=O)NC2(CCCCCC2)C1=O)Nc1ccc([N+](=O)[O-])cc1 | 3160 (inactive)
CCOC(=O)CSc1nnc(CNC(=O)c2ccco2)n1-c1ccc(F)cc1 | 8100 (inactive)
CCC(C)(C(=O)Nc1ccccc1C)N(C(=O)CNC(C)=O)c1ccc(C)cc1 (stereo unspecified) | 2200 (inactive)
Cc1ccc(C)c(N2C(=O)CS/C2=N\NC(=O)c2ccccc2Cl)c1 | 9520 (inactive)
CN(C)CCNC(=O)c1ccc(-c2cn3c(-c4ccc(Oc5ccccc5)cc4)cnc3cn2)cc1 | 4030 (inactive)
CC[C@]12c3[nH]c4cc(CCC(=O)N(C)C)ccc4c3CCN1C(=O)[C@@H](CC(=O)NCCCn1ccnc1)C[C@@H]2C(=O)N1CCN(C(=O)C2CC2)CC1 | 3900 (inactive)
O=C1NC[C@H](CCCCN2C[C@H](Cc3ccc(O)cc3)N(CCc3ccccc3)C(=O)C2=O)N(CCc2ccccc2)C1=O | 5840 (inactive)
CCOc1cccc(-c2nnc(SCC(=O)NC3CC3)n2C)c1 | 5480 (inactive)
CCNC(=O)C1CCCN(C(=O)c2cc(F)ccc2C)CC1 (stereo unspecified) | 3900 (inactive)
CCCC/C=C/c1cccc2nncn12 | 3130 (inactive)
CCCCNc1nc2c(c(=O)n(C)c(=O)n2C)n1Cc1cccc(OC)c1 | 4560 (inactive)
Cc1ccc(S(=O)(=O)N(CC(=O)N2CCc3ccccc3C2)c2cccc(Cl)c2)cc1 | 2460 (inactive)
COc1ccc(OCCCC(=O)OC(C)C(=O)Nc2ccccc2[N+](=O)[O-])cc1 (stereo unspecified) | 3940 (inactive)
COc1ccc(CCNC(=O)COC(=O)/C=C/c2cccs2)cc1OC | 3190 (inactive)

Structure (SMILES) | fluorescence intensity
CC(C)c1nc(-c2ccccn2)no1 | 21700 (active)
CCOc1ccc(OCC)c(NC(=O)C(NS(=O)(=O)c2ccc3c(c2)oc(=O)n3C)C(C)C)c1 (stereo unspecified) | 20600 (active)
O=S(=O)(NCCc1ccncc1)c1ccccc1 | 3020 (inactive)
Nc1ncnc2c1ncn2[C@@H]1O[C@H](C(=O)N2CCCN(Cc3ccccc3F)CC2)[C@@H](O)[C@H]1O | 5460 (inactive)
Fc1ccc(N2CCN(Cc3ccc4c(c3)OCO4)CC2)cc1 | 22800 (active)
CC(Nc1nc(N2CCOCC2)nc2ccccc12)c1ccccc1 (stereo unspecified) | 4260 (inactive)
CCc1ccc(NC(=O)C(=O)NNC(=O)c2cccs2)cc1 | 5780 (inactive)
O=C(Nc1cccc(OCC(=O)N2CCOCC2)c1)C1CCCCC1 | 23600 (active)
COCCOC(=O)c1sc(=S)n(CCOC)c1N | 23500 (active)
COc1ccc(NC(=O)COC(=O)C2COc3ccccc3O2)cc1 (stereo unspecified) | 3930 (inactive)
CCOC(=O)C1(C)CCCN(C(=O)c2ccc(F)c(Cl)c2)C1 (stereo unspecified) | 3580 (inactive)
Cc1csc(SCC(=O)Nc2ccc(C)c(S(=O)(=O)N(C)C)c2)n1 | 3940 (inactive)
CCc1nc2c(OCc3ccc(C(=O)OC)cc3)cccn2c1N(C)C(=O)C(C)C | 3990 (inactive)
O=S(=O)(c1ccc(Cl)cc1)N1CCCN(c2ccc(C(F)(F)F)cn2)CC1 | 6060 (inactive)
CC1(C)OC(=O)C2=C(C[C@@H](C3CCCCC3)O[C@@H]2c2ccc(Cl)cc2)O1 | 6270 (inactive)
c1ccc(COc2nsnc2N2CCOCC2)cc1 | 4190 (inactive)
CCN(CC(=O)NCCc1ccccc1)S(=O)(=O)c1ccc(C)cc1 | 2180 (inactive)
COc1cccc(-n2c(=S)sc3c(=O)n(-c4ccccc4C)c(SCC(=O)O)nc32)c1 | 3210 (inactive)
CCCCCCCCN1C(=O)[C@H](CC(=O)NCc2cccc3ccccc23)C[C@@]2(C(=O)OC)CCCCC=C12 | 4630 (inactive)
CC(=O)Nc1cccc(-c2ccnc3c2CC(C)(C(=O)NCc2ccco2)O3)c1 (stereo unspecified) | 3800 (inactive)
CC(C)(C)NC(=O)COc1ccc(CNc2ccc3[nH]c(=O)[nH]c3c2)cc1 | 22600 (active)
c1ccc2c(c1)C(=NC1CCCCC1)NC2=NC1CCCCC1 | 8360 (inactive)
O=C1CCC(C(=O)N2CCC(O)(c3ccccc3)CC2)CN1CCc1ccccc1 (stereo unspecified) | 5620 (inactive)

Structure (SMILES) | fluorescence intensity
Cc1ccc2sc(N(CCN(C)C)C(=O)/C=C/c3cccs3)nc2c1C | 4390 (inactive)
CS(=O)(=O)N(CC(=O)Nc1ccc(F)cc1)C1CCCCC1 | 3860 (inactive)
COc1cccc(NC(=O)Nc2ccc(F)cc2)c1 | 3940 (inactive)
CCCC1NC(=O)NC(C)=C1C(=O)OCC (stereo unspecified) | 20200 (active)
CCc1nc2oc3ccccc3c(=O)c2c(=O)n1Cc1ccc(OC)cc1 | 17100 (active)
Cc1c(C(=O)Nc2cccc(S(=O)(=O)N3CCOCC3)c2)oc2ccccc12 | 2760 (inactive)
CCCCN1CC(N2CCN(Cc3cccc(C)c3)CC2)CS1(=O)=O (stereo unspecified) | 6580 (inactive)
Nc1ncnc2c1ncn2[C@@H]1O[C@H](C(=O)NS(=O)(=O)c2c(Cl)nc3sccn23)[C@@H](O)[C@H]1O | 3980 (inactive)
Cc1ccc(N(Cc2ccc(C(=O)Nc3ccccc3C(=O)NCc3ccco3)cc2)S(C)(=O)=O)cc1C | 25100 (active)
O=C(CC(c1ccccc1)c1ccccc1)NCC(O)c1ccc([N+](=O)[O-])cc1 (stereo unspecified) | 3190 (inactive)
C/C=C/C(=O)Nc1ccc(N2CCN(c3ccc(C(F)(F)F)cn3)CC2)nc1 | 5380 (inactive)
CCc1nc2ccc(C(=O)N3CCN(S(=O)(=O)CC)CC3)cn2c1N(C=O)CCC(C)C | 3570 (inactive)
CC1(C(=O)OCC(=O)Nc2ncc(Cl)cc2Cl)CC1(Cl)Cl (stereo unspecified) | 4330 (inactive)
C=C(C)Cn1c(N2CCN(CC)CC2)nc2c1c(=O)[nH]c(=O)n2C | 4600 (inactive)
Cc1ccc(S(=O)(=O)N(C)CC(=O)OCC(=O)N2CC(=O)Nc3ccccc32)cc1 | 4160 (inactive)
COc1ccc2ccccc2c1CNCc1ccccn1 | 22000 (active)
CNc1nc2c(C)cccn2c(=O)c1C=Nc1ccc(OC)cc1 | 4140 (inactive)
N#Cc1ccc(-c2ccc3nccn3c2)cc1 | 3660 (inactive)
Cc1ccc(Sc2ccc(NC(=O)c3ccc(F)cc3)cc2C#N)cc1 | 4940 (inactive)
CC1(C)CC(=O)C2=C(C1)N=C1SCCC(=O)N1C2c1ccc(C(F)(F)F)cc1 (stereo unspecified) | 22500 (active)
CC1(C(=O)Nc2ccccc2Br)CCN1C(=O)CC1CC1 (stereo unspecified) | 4640 (inactive)
Cc1ccc(-n2c(O)c(C=NCC3CCCO3)c(=O)[nH]c2=O)c(C)c1 (stereo unspecified) | 6540 (inactive)
